Laboratory results taken from PubChem BioAssay AID588494 (NMMLSC, 2011).
Some of the results follow. Activity calls are given as the source filed them.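 Rule for the calls: active = response vs DMSO under 50%, meaning signal dropped by over half, treated as fluorescence quencher; inconclusive = no clear call, values can overlap the other calls; inactive = the rest.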

Assay: quenchers of FAM-labeled RNA aptamer fluorescence, confirmation, artefact control for GRK2 aptamer binding project, biochemical, single concentration, cherry pick 2, flow cytometry (AID 588494);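 note: labelled aptamer on streptavidin beads without GRK2 as a quench counter-screen; 100% = bead fluorescence of DMSO wells and lower means quenching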
Details: carboxyfluorescein RNA aptamer beads, flow cytometry quenching; at 10 µM; stronger effect = lower value

Fluorescence response vs DMSO, inactive:
COc1cc([N+](=O)[O-])cc([N+](=O)[O-])c1NC(=O)N1CCOCC1 103%, Cc1nnc(SCC(=O)N2c3ccccc3C(C)(c3ccc(Cl)cc3)CC2(C)C)s1 (stereo not given) 100%, CCOC(=O)C1=C(N)N(c2ccc(C)cc2)C2=C(C(=O)CCC2)C1c1cccs1 (stereo not given) 106%, CCOc1ccc(OCC)c(NC(=O)CCS(=O)(=O)c2ccc(C)cc2)c1 99%, CCc1nn(CCCN2CCN(c3cccc(Cl)c3)CC2)c(=O)n1CCOc1ccccc1 100%, O=C(C1CCCN(S(=O)(=O)c2ccc([N+](=O)[O-])cc2)C1)N1CCCCC1 (stereo not given) 103%, CC(=O)c1ccc(N2CCN(C(=O)c3ccc4nc[nH]c4c3)CC2)cc1 102%, O=C(CCS(=O)(=O)c1ccccc1)NC1CCCC1 94%, COCCn1c(N)c(NCc2ccccc2)c(=O)[nH]c1=O 103%, NC(=O)[C@H]1CC2(CC(c3cccc(NC(=O)[C@H]4CCC(=O)N4)c3)=NO2)CN1C(=O)c1ccccc1C(=O)c1ccccc1 (stereo not given in full) 101%, CCC(C)(C(=O)NC1CCCCC1)N(C)C(=O)c1ccc2c(c1)OCO2 (stereo not given) 103%, COc1cccc(OC)c1C(=O)Nc1ccc(Cc2ccncc2)cc1 98%, COc1ccccc1C(=O)N(Cc1ccc(C)o1)C1CCS(=O)(=O)C1 (stereo not given) 98%, CN=C(Nc1cccc(S(=O)(=O)N2CCOCC2)c1)c1ccccc1 110%, O=[N+]([O-])c1ccccc1S(=O)(=O)Nc1cccc2cccnc12 103%
